Reference: PubChem BioAssay (EPA / NIEHS)
Results filed as inconclusive are left out. Active and inactive are the calls of the source. Rule for the calls: active = hit-call score of the fitted dose curve at least 0.9, where 1 is the maximum; inconclusive = response in the unintended direction; inactive = score below 0.9.

target: human Acetylcholinesterase (AChE), ACHE (gene 43) (UniProt P22303); experiment: NVS_ENZ_hAChE: NovaScreen (NVS) Enzymatic Assay for human Acetylcholinesterase (AChE) (AID 2283129)
Experimental: NVS_ENZ_hAChE is a biochemical, single-readout assay that uses extracted gene-proteins in a cell-free assay. Measurements were taken 0.33 hour after chemical dosing in a 96-well plate.NVS_ENZ_hAChE is one of one assay component(s) measured or calculated from the NVS_ENZ_hAChE assay. It is designed to make measurements of enzyme activity, a form of enzyme reporter, as detected with absorbance signals by Colorimetric technology.Data from the assay component NVS_ENZ_hAChE was analyzed into 1 assay endpoint. This assay endpoint, NVS_ENZ_hAChE, was analyzed in the positive analysis fitting direction relative to DMSO as the negative control and baseline of activity. Using a type of enzyme reporter, loss-of-signal activity can be used to understand changes in the enzymatic activity as they relate to the gene ACHE. Furthermore, this assay endpoint can be referred to as a primary readout, because this assay has produced multiple assay endpoints where this one serves a enzymatic activity function. To generalize the intended target to other relatable targets, this assay endpoint is annotated to the esterase intended target family, where the subfamily is acetylcholinesterase.
Binding assays used specific radioligands (tritiated, iodinated) with non-radioactive competitive displacement ligands in agonist or antagonist protocols (as indicated) and various reference compounds and inhibitors to titrate specific binding to receptors and transporters. Most enzyme assays (CYPs, kinases, phosphatases, proteases, HDACs) used recombinant protein and specific substrates (fluorescence mostly, some colorimetric and radioactive) and inhibitors, followed by a biochemical separation of substrate and product. All assays for the biochemical HTS were initially run in duplicate at a single concentration (10 uM for CYP450 assays and 25 uM for all others). […] Each assay was run with positive and negative controls, and concurrent controls on every plate. The follow-up (secondary) screen tested active chemical-pairs in concentration series, as well as a few additional assays not tested in the primary screen, some selected negative inactives, and several cases re-run in the concentration series for confirmatory purposes.

Sequence of human Acetylcholinesterase (AChE), ACHE (gene 43) (P22303 whole entry, looked up): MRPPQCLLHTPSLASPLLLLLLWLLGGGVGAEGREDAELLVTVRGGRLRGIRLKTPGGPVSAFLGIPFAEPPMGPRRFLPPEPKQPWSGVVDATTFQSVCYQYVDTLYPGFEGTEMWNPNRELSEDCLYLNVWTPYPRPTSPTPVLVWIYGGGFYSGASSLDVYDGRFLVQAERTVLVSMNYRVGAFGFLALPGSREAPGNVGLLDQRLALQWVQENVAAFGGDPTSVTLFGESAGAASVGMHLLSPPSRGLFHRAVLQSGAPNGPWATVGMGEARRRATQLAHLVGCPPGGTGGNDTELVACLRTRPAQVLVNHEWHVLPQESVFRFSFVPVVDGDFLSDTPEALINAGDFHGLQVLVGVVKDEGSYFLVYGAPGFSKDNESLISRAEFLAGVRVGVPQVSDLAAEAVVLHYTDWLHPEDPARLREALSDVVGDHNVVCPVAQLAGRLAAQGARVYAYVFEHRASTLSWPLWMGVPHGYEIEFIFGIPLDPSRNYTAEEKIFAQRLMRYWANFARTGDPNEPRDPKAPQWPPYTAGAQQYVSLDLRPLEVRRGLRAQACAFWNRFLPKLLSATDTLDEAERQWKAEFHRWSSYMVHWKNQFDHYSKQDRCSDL

SMILES | AC50 | outcome
CCCSP(=O)(OCC)Oc1ccc(Br)cc1Cl (stereo not given) | 7.93 µM (active) | 
COP(=O)(OC)SCn1c(=O)oc2cc(Cl)cnc21 | 6.65 µM (active) | 
CCOC(=O)CC(SP(=O)(OC)OC)C(=O)OCC (stereo not given) |  | inactive
CNC(=O)ON=C(C)SC | 25 µM (active) | 
COP(=O)(OC)OC(Br)C(Cl)(Cl)Br (stereo not given) | 3.67 µM (active) | 
CCC(=O)Nc1ccc(Cl)c(Cl)c1 |  | inactive
CNC(=O)ON=C(SC)C(=O)N(C)C | 12 µM (active) | 
CC(=NC#N)N(C)Cc1ccc(Cl)nc1 | 22.4 µM (active) | 
CNC(=O)Oc1cccc2c1OC(C)(C)O2 | 1.36 µM (active) | 
CCOP(=S)(OCC)OC(Cl)C(Cl)(Cl)Cl (stereo not given) | 8.21 µM (active) | 
